# Data reported in publication PMC11006913.
# Changes are numbered by the printed parent chain.
# Experiments:
# Assay in all cases: PBM; 200 nM protein, PBS
# Settings in all cases: dsDNA, one strand shown
# NKX2-4 [1] = molecular target: T1, NKX2-4 (Homo sapiens, UniProt Q9H2Z4 175-261, P217L)
# T1 sequence: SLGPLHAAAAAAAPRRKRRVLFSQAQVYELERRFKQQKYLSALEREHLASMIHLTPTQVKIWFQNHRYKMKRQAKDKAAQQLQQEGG
# NKX2-4 [2] = molecular target: T2, NKX2-4 (Homo sapiens, UniProt Q9H2Z4 175-261, T231S)
# T2 sequence: T1 sequence with L43P, T57S
# NKX2-4 [3] = molecular target: T3, NKX2-4 (Homo sapiens, UniProt Q9H2Z4 175-261)
# T3 sequence: T1 sequence with L43P
# NKX2-4 [4] = molecular target: T4, NKX2-4 (Homo sapiens, UniProt Q9H2Z4 175-261, R246Q)
# T4 sequence: T1 sequence with L43P, R72Q
# VENTX [5] = molecular target: T5, VENTX (Homo sapiens, UniProt O95231 78-163, R121Q)
# T5 sequence: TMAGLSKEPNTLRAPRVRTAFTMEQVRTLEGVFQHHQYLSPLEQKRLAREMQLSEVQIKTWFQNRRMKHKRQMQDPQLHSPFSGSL
# PROP1 [6] = molecular target: PROP1 (Homo sapiens, UniProt O75360 56-141)
# PROP1 [7] = molecular target: PROP1 (Homo sapiens, UniProt O75360 56-141, R99H)
# PROP1 [8] = molecular target: PROP1 (Homo sapiens, UniProt O75360 56-141, F88S)
# HOXB9 [9] = molecular target: HOXB9 (Homo sapiens, UniProt P17482 171-250, T197M)
# VENTX [10] = molecular target: T6, VENTX (Homo sapiens, UniProt O95231 78-163)
# T6 sequence: T5 sequence with Q44R
# VENTX [11] = molecular target: T7, VENTX (Homo sapiens, UniProt O95231 78-163, Y115F)
# T7 sequence: T5 sequence with Y38F, Q44R
# HOXB9 [12] = molecular target: HOXB9 (Homo sapiens, UniProt P17482 171-250)
# HOXD13 [13] = molecular target: HOXD13 (Homo sapiens, UniProt P35453 263-343, T313R)
# HOXD13 [14] = molecular target: HOXD13 (Homo sapiens, UniProt P35453 263-343)
# HOXD13 [15] = molecular target: HOXD13 (Homo sapiens, UniProt P35453 263-343, T313A)
# HOXB9 [16] = molecular target: HOXB9 (Homo sapiens, UniProt P17482 171-250, R186Q)
# PAX4 [17] = molecular target: T8, PAX4 (Homo sapiens, UniProt O43316 9-242, R200K)
# T8 sequence: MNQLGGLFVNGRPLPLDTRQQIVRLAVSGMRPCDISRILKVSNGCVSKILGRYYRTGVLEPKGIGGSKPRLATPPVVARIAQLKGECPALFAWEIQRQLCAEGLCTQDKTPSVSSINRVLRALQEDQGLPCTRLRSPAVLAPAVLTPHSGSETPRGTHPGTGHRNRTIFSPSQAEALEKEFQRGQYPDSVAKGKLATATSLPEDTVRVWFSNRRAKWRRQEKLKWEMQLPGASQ
# PRRX1 [18] = molecular target: PRRX1 (Homo sapiens, UniProt P54821 80-166, F113S)
# PAX4 [19] = molecular target: T9, PAX4 (Homo sapiens, UniProt O43316 9-242)
# T9 sequence: T8 sequence with K192R
# ALX1 [20] = molecular target: ALX1 (Homo sapiens, UniProt Q15699 118-204, L144V)
# ALX3 [21] = molecular target: ALX3 (Homo sapiens, UniProt O95076 139-225, N203Q)
# PAX4 [22] = molecular target: T10, PAX4 (Homo sapiens, UniProt O43316 9-242, R200Q)
# T10 sequence: T8 sequence with K192Q
# ALX1 [23] = molecular target: ALX1 (Homo sapiens, UniProt Q15699 118-204, L144R)
# PAX4 [24] = molecular target: T11, PAX4 (Homo sapiens, UniProt O43316 9-242, F177V)
# T11 sequence: T8 sequence with F169V, K192R
# ALX3 [25] = molecular target: ALX3 (Homo sapiens, UniProt O95076 139-225)
# PAX4 [26] = molecular target: T12, PAX4 (Homo sapiens, UniProt O43316 9-242, F177Y)
# T12 sequence: T8 sequence with F169Y, K192R
# ALX3 [27] = molecular target: ALX3 (Homo sapiens, UniProt O95076 139-225, L168Q)
# ALX3 [28] = molecular target: ALX3 (Homo sapiens, UniProt O95076 139-225, L168V)
# PAX4 [29] = molecular target: T13, PAX4 (Homo sapiens, UniProt O43316 9-242, R227W)
# T13 sequence: T8 sequence with K192R, R219W
# ALX1 [30] = molecular target: ALX1 (Homo sapiens, UniProt Q15699 118-204)
# ALX3 [31] = molecular target: ALX3 (Homo sapiens, UniProt O95076 139-225, N203S)
# PRRX1 [32] = molecular target: PRRX1 (Homo sapiens, UniProt P54821 80-166)
# HOXA4 [33] = molecular target: HOXA4 (Homo sapiens, UniProt Q00056 201-287, W262R)
# HOXA4 [34] = molecular target: HOXA4 (Homo sapiens, UniProt Q00056 201-287, R217L)
# HOXA4 [35] = molecular target: HOXA4 (Homo sapiens, UniProt Q00056 201-287)
# HOXA4 [36] = molecular target: HOXA4 (Homo sapiens, UniProt Q00056 201-287, W262F)
# Sequence of HOXA4 (Homo sapiens, UniProt Q00056 201-287, W262F) (Q00056 201-287 W262F): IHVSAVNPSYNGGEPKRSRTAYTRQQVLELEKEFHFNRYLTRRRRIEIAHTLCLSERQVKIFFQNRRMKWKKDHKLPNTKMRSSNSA
# Sequence of HOXB9 (Homo sapiens, UniProt P17482 171-250, R186Q) (P17482 171-250 R186Q): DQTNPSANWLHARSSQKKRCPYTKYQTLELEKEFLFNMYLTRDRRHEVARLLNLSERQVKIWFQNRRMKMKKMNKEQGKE
# Sequence of HOXB9 (Homo sapiens, UniProt P17482 171-250) (P17482 171-250): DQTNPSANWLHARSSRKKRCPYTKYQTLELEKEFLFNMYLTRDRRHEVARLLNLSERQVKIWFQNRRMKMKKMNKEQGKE
# Sequence of HOXB9 (Homo sapiens, UniProt P17482 171-250, T197M) (P17482 171-250 T197M): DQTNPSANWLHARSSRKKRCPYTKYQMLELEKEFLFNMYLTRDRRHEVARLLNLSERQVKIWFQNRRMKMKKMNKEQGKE
# Sequence of ALX3 (Homo sapiens, UniProt O95076 139-225, L168Q) (O95076 139-225 L168Q): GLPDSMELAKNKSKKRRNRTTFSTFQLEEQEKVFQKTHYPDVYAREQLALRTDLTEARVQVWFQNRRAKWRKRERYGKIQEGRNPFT
# Sequence of PRRX1 (Homo sapiens, UniProt P54821 80-166, F113S) (P54821 80-166 F113S): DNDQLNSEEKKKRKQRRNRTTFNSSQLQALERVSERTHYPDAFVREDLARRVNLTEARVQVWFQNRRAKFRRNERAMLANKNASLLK
# Sequence of HOXD13 (Homo sapiens, UniProt P35453 263-343) (P35453 263-343): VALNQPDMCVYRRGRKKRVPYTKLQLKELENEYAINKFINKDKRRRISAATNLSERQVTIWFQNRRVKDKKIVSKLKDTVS
# Sequence of HOXA4 (Homo sapiens, UniProt Q00056 201-287) (Q00056 201-287): as the sequence (Q00056 201-287 W262F) above, with F62W counted along it
# Sequence of HOXA4 (Homo sapiens, UniProt Q00056 201-287, R217L) (Q00056 201-287 R217L): as the sequence (Q00056 201-287 W262F) above, with R17L, F62W counted along it
# Sequence of HOXA4 (Homo sapiens, UniProt Q00056 201-287, W262R) (Q00056 201-287 W262R): as the sequence (Q00056 201-287 W262F) above, with F62R counted along it
# Sequence of PROP1 (Homo sapiens, UniProt O75360 56-141, F88S) (O75360 56-141 F88S): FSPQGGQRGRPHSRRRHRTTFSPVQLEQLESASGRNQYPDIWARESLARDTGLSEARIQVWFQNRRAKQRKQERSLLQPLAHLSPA
# Sequence of ALX3 (Homo sapiens, UniProt O95076 139-225) (O95076 139-225): as the sequence (O95076 139-225 L168Q) above, with Q30L counted along it
# Sequence of ALX3 (Homo sapiens, UniProt O95076 139-225, N203Q) (O95076 139-225 N203Q): as the sequence (O95076 139-225 L168Q) above, with Q30L, N65Q counted along it
# Sequence of ALX1 (Homo sapiens, UniProt Q15699 118-204, L144V) (Q15699 118-204 L144V): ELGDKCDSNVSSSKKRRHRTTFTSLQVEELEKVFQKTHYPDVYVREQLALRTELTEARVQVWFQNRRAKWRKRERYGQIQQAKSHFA
# Sequence of PRRX1 (Homo sapiens, UniProt P54821 80-166) (P54821 80-166): as the sequence (P54821 80-166 F113S) above, with S34F counted along it
# Sequence of HOXD13 (Homo sapiens, UniProt P35453 263-343, T313A) (P35453 263-343 T313A): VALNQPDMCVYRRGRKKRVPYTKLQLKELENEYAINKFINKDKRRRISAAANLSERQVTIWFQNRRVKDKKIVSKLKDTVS
# Sequence of PROP1 (Homo sapiens, UniProt O75360 56-141) (O75360 56-141): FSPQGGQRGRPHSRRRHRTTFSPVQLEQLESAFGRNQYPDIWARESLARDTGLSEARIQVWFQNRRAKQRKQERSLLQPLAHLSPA
# Sequence of HOXD13 (Homo sapiens, UniProt P35453 263-343, T313R) (P35453 263-343 T313R): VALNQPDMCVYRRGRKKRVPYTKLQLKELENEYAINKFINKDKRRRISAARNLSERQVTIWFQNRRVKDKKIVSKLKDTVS
# Sequence of ALX3 (Homo sapiens, UniProt O95076 139-225, L168V) (O95076 139-225 L168V): as the sequence (O95076 139-225 L168Q) above, with Q30V counted along it
# Sequence of PROP1 (Homo sapiens, UniProt O75360 56-141, R99H) (O75360 56-141 R99H): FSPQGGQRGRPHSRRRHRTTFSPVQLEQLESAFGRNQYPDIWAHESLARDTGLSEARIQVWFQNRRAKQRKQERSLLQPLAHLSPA
# Sequence of ALX1 (Homo sapiens, UniProt Q15699 118-204) (Q15699 118-204): as the sequence (Q15699 118-204 L144V) above, with V27L counted along it
# Sequence of ALX3 (Homo sapiens, UniProt O95076 139-225, N203S) (O95076 139-225 N203S): as the sequence (O95076 139-225 L168Q) above, with Q30L, N65S counted along it
# Sequence of ALX1 (Homo sapiens, UniProt Q15699 118-204, L144R) (Q15699 118-204 L144R): as the sequence (Q15699 118-204 L144V) above, with V27R counted along it
sequence,measurement,setting,value
CTCAAGAG,binding signal,NKX2-4 [1],"12.4 upbm affinity estimate (log intensity, higher = more binding, comparable within an allelic series)"
same,binding signal,NKX2-4 [2],"12.8 upbm affinity estimate (log intensity, higher = more binding, comparable within an allelic series)"
same,binding signal,NKX2-4 [3],"12.3 upbm affinity estimate (log intensity, higher = more binding, comparable within an allelic series)"
same,binding signal,NKX2-4 [4],"13 upbm affinity estimate (log intensity, higher = more binding, comparable within an allelic series)"
ACTCGTTA,binding signal,VENTX [5],"9.91 upbm affinity estimate (log intensity, higher = more binding, comparable within an allelic series)"
ACGCCTTG,binding signal,NKX2-4 [1],"9.82 upbm affinity estimate (log intensity, higher = more binding, comparable within an allelic series)"
same,binding signal,NKX2-4 [2],"9.81 upbm affinity estimate (log intensity, higher = more binding, comparable within an allelic series)"
same,binding signal,NKX2-4 [3],"9.74 upbm affinity estimate (log intensity, higher = more binding, comparable within an allelic series)"
same,binding signal,NKX2-4 [4],"9.73 upbm affinity estimate (log intensity, higher = more binding, comparable within an allelic series)"
GAGTGCCA,binding signal,NKX2-4 [1],"12.1 upbm affinity estimate (log intensity, higher = more binding, comparable within an allelic series)"
same,binding signal,NKX2-4 [2],"12.3 upbm affinity estimate (log intensity, higher = more binding, comparable within an allelic series)"
same,binding signal,NKX2-4 [3],"11.9 upbm affinity estimate (log intensity, higher = more binding, comparable within an allelic series)"
same,binding signal,NKX2-4 [4],"12.4 upbm affinity estimate (log intensity, higher = more binding, comparable within an allelic series)"
ACTTATCC,binding signal,NKX2-4 [1],"11.9 upbm affinity estimate (log intensity, higher = more binding, comparable within an allelic series)"
same,binding signal,NKX2-4 [2],"12.1 upbm affinity estimate (log intensity, higher = more binding, comparable within an allelic series)"
same,binding signal,NKX2-4 [3],"11.7 upbm affinity estimate (log intensity, higher = more binding, comparable within an allelic series)"
same,binding signal,NKX2-4 [4],"12.1 upbm affinity estimate (log intensity, higher = more binding, comparable within an allelic series)"
GCTGTGCA,binding signal,NKX2-4 [1],"9.63 upbm affinity estimate (log intensity, higher = more binding, comparable within an allelic series)"
same,binding signal,NKX2-4 [2],"9.66 upbm affinity estimate (log intensity, higher = more binding, comparable within an allelic series)"
same,binding signal,NKX2-4 [3],"9.61 upbm affinity estimate (log intensity, higher = more binding, comparable within an allelic series)"
same,binding signal,NKX2-4 [4],"9.6 upbm affinity estimate (log intensity, higher = more binding, comparable within an allelic series)"
CCCGGTGC,binding signal,NKX2-4 [1],"9.16 upbm affinity estimate (log intensity, higher = more binding, comparable within an allelic series)"
same,binding signal,NKX2-4 [2],"9.15 upbm affinity estimate (log intensity, higher = more binding, comparable within an allelic series)"
same,binding signal,NKX2-4 [3],"9.25 upbm affinity estimate (log intensity, higher = more binding, comparable within an allelic series)"
same,binding signal,NKX2-4 [4],"9.25 upbm affinity estimate (log intensity, higher = more binding, comparable within an allelic series)"
same,binding signal,PROP1 [6],"6.92 upbm affinity estimate (log intensity, higher = more binding, comparable within an allelic series)"
same,binding signal,PROP1 [7],"6.73 upbm affinity estimate (log intensity, higher = more binding, comparable within an allelic series)"
same,binding signal,PROP1 [8],"6.51 upbm affinity estimate (log intensity, higher = more binding, comparable within an allelic series)"
AGAGGGGC,binding signal,VENTX [5],"8.19 upbm affinity estimate (log intensity, higher = more binding, comparable within an allelic series)"
same,binding signal,HOXB9 [9],"8.56 upbm affinity estimate (log intensity, higher = more binding, comparable within an allelic series)"
same,binding signal,VENTX [10],"8.3 upbm affinity estimate (log intensity, higher = more binding, comparable within an allelic series)"
same,binding signal,VENTX [11],"8.07 upbm affinity estimate (log intensity, higher = more binding, comparable within an allelic series)"
same,binding signal,HOXB9 [12],"8.46 upbm affinity estimate (log intensity, higher = more binding, comparable within an allelic series)"
same,binding signal,HOXD13 [13],"9.48 upbm affinity estimate (log intensity, higher = more binding, comparable within an allelic series)"
same,binding signal,HOXD13 [14],"9.71 upbm affinity estimate (log intensity, higher = more binding, comparable within an allelic series)"
same,binding signal,HOXD13 [15],"9.59 upbm affinity estimate (log intensity, higher = more binding, comparable within an allelic series)"
same,binding signal,HOXB9 [16],"8.41 upbm affinity estimate (log intensity, higher = more binding, comparable within an allelic series)"
GCCGCAGC,binding signal,VENTX [5],"8.08 upbm affinity estimate (log intensity, higher = more binding, comparable within an allelic series)"
same,binding signal,HOXB9 [9],"8.46 upbm affinity estimate (log intensity, higher = more binding, comparable within an allelic series)"
same,binding signal,VENTX [10],"8.11 upbm affinity estimate (log intensity, higher = more binding, comparable within an allelic series)"
same,binding signal,PAX4 [17],"9.27 upbm affinity estimate (log intensity, higher = more binding, comparable within an allelic series)"
same,binding signal,PRRX1 [18],"9.25 upbm affinity estimate (log intensity, higher = more binding, comparable within an allelic series)"
same,binding signal,VENTX [11],"8.14 upbm affinity estimate (log intensity, higher = more binding, comparable within an allelic series)"
same,binding signal,PAX4 [19],"9.2 upbm affinity estimate (log intensity, higher = more binding, comparable within an allelic series)"
same,binding signal,HOXB9 [12],"8.33 upbm affinity estimate (log intensity, higher = more binding, comparable within an allelic series)"
same,binding signal,ALX1 [20],"6.7 upbm affinity estimate (log intensity, higher = more binding, comparable within an allelic series)"
same,binding signal,ALX3 [21],"7.73 upbm affinity estimate (log intensity, higher = more binding, comparable within an allelic series)"
same,binding signal,PAX4 [22],"9.23 upbm affinity estimate (log intensity, higher = more binding, comparable within an allelic series)"
same,binding signal,ALX1 [23],"6.73 upbm affinity estimate (log intensity, higher = more binding, comparable within an allelic series)"
same,binding signal,PAX4 [24],"9.18 upbm affinity estimate (log intensity, higher = more binding, comparable within an allelic series)"
same,binding signal,ALX3 [25],"7.89 upbm affinity estimate (log intensity, higher = more binding, comparable within an allelic series)"
same,binding signal,PAX4 [26],"9.21 upbm affinity estimate (log intensity, higher = more binding, comparable within an allelic series)"
same,binding signal,ALX3 [27],"7.75 upbm affinity estimate (log intensity, higher = more binding, comparable within an allelic series)"
same,binding signal,HOXB9 [16],"8.46 upbm affinity estimate (log intensity, higher = more binding, comparable within an allelic series)"
same,binding signal,ALX3 [28],"7.74 upbm affinity estimate (log intensity, higher = more binding, comparable within an allelic series)"
same,binding signal,PAX4 [29],"9.18 upbm affinity estimate (log intensity, higher = more binding, comparable within an allelic series)"
same,binding signal,ALX1 [30],"6.7 upbm affinity estimate (log intensity, higher = more binding, comparable within an allelic series)"
same,binding signal,ALX3 [31],"7.75 upbm affinity estimate (log intensity, higher = more binding, comparable within an allelic series)"
same,binding signal,PRRX1 [32],"9.47 upbm affinity estimate (log intensity, higher = more binding, comparable within an allelic series)"
GGGAGGAC,binding signal,VENTX [5],"8.23 upbm affinity estimate (log intensity, higher = more binding, comparable within an allelic series)"
same,binding signal,HOXA4 [33],"9.79 upbm affinity estimate (log intensity, higher = more binding, comparable within an allelic series)"
same,binding signal,VENTX [10],"8.18 upbm affinity estimate (log intensity, higher = more binding, comparable within an allelic series)"
same,binding signal,VENTX [11],"8.28 upbm affinity estimate (log intensity, higher = more binding, comparable within an allelic series)"
same,binding signal,HOXA4 [34],"9.91 upbm affinity estimate (log intensity, higher = more binding, comparable within an allelic series)"
same,binding signal,HOXA4 [35],"10.1 upbm affinity estimate (log intensity, higher = more binding, comparable within an allelic series)"
same,binding signal,HOXA4 [36],"9.92 upbm affinity estimate (log intensity, higher = more binding, comparable within an allelic series)"
